Vaccinia Venus: inhibitors of vaccinia virus (Venus reporter); Vaccinia virus Venus reporter expression, fluorescence; Potency, µM (top dose mostly 36.5 µM), without a hit: top-dose activity change, negative = inhibition, hits mostly inhibitors; 330,000 tested, 0.46% active; AID 720580; calls by dose curve; tested in A549 cells; note: potency is the fitted concentration of half-maximal effect; nearly all actives have a fitted effect of over 30% in size
HCMV inh: human cytomegalovirus inhibition | HFF cells, HCMV-luciferase reporter, 72 h; stronger effect = lower value | activity change, negative = inhibition, % at 57.5 µM | 410,000 tested, 4.5% active; in the data active = activity change below about -60%; inconclusive = no clear call, values can overlap the other calls; inactive = above about -39%
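Two-dose cell screen: HFF monolayers treated with compounds and infected with luciferase-expressing HCMV at 1 PFU/cell, 72 h at 37C, then lysed for luciferase measurement.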
LASV entry inh: Lassa virus entry inhibition | Potency, µM (titrated, usually from 37.9 µM), without a hit: top-dose activity change, negative = inhibition, actives largely listed as inhibitors | Lassa virus pseudotype entry inhibition, cell reporter | AID 540256 | 300,000 tested, 1.2% active; calls by dose curve; tested in HEK293 cells; note: potency is the fitted concentration of half-maximal effect; nearly all actives have a fitted effect of over 50% in size
FMDV inh: antivirals against foot and mouth disease virus. 410,000 tested, 1.2% active. FMDV antiviral cell-based qHTS. Potency, µM (titrated, usually from 57.9 µM), for the others: at the highest dose activity change, negative = inhibition, most hits filed as inhibitors. AID 1159524; calls by dose curve; tested in HEK293T cells; note: read-out not given here; potency is the fitted concentration of half-maximal effect; nearly all actives have a fitted effect of over 45% in size
MARV entry inh: Marburg virus entry inhibition; Marburg virus pseudotyped entry inhibition, cell reporter; Potency, µM (series often up to 37.8 µM), without a hit: at the top dose activity change, negative = inhibition, usual class: inhibitors; 300,000 tested, 1.8% active; AID 540276; calls by dose curve; tested in HEK293 cells; note: potency is the fitted concentration of half-maximal effect
VACV mCherry inh: inhibitors of vaccinia virus infection (mCherry reporter signal) | Vaccinia virus mCherry reporter infection, fluorescence | Potency, µM (titrated, usually from 36.5 µM), for inactives: top-dose activity change, negative = inhibition, actives largely listed as inhibitors | 310,000 tested, 0.63% active; calls by dose curve; tested in A549 cells; note: potency is the fitted concentration of half-maximal effect; nearly all actives have a fitted effect of over 35% in size
The depositor's hits bear a star; i = inactive; ? = inconclusive; · = no result given; + = active, no number; [ ] = another dose, or the depositor's remark. Rows were chosen to be rich in hits. Some 6.5% of all compounds tested hit in one or more screens of this group. % is set by controls: 0 for no effect and ±100 for the full control effect.

SMILES | Vaccinia Venus | HCMV inh | LASV entry inh | FMDV inh | MARV entry inh | VACV mCherry inh
C[C@H]1CC[C@H]2C(=O)N[C@H](Cc3ccccc3)C(=O)N2[C@H]1c1ccccc1 | · | · | · | · | -17%[14.2 µM] | ·
Cc1ccc(CNC(=O)c2cc(C)nc3c2c(C)nn3-c2ccc(C)cc2)cc1 | -16% | 1 | 4%[46.1 µM] | 2% | · | -21%
COCC(=O)N1CCC[C@@]2(CCN(Cc3cc(C(F)(F)F)cc(C(F)(F)F)c3)C2)C1 | · | · | · | 0% | · | ·
CC(=O)Nc1ccc(NC(=O)Cn2c(CC(=O)N3CCCC3)nc3ccccc32)cc1 | · | -88* | -10% | 5% | 16% | ·
Cc1ccc(CNC(=O)c2cccc(NC(=O)N3CCSc4ncccc43)c2)cc1 | 1% | -12 | -11%[46.1 µM] | ? | · | -6%
Cc1ccc(-n2c(C)cc(/C=C3\SC(=O)NC3=O)c2C)cc1 | · | 25 | · | 56% | · | ·
O=C(C1CCCCC1)N1C[C@@H](n2cc(-c3ccc(F)cc3)nn2)[C@@H](O)C[C@@H]1c1ccccc1 | · | · | -2%[46.1 µM] | · | · | ·
Cc1ccc(NC(=O)C2CCCN(C(=O)c3cnn(-c4ccc(F)cc4)c3-n3cccc3)C2)c(Cl)c1 (configuration not stated) | -21% | -3 | 13%[46.1 µM] | ? | · | -22%
CC(=O)N1CCc2c(sc3c2c(=O)n(Cc2ccccc2)c(=O)n3Cc2ccccc2Cl)C1 | -22% | 1 | · | ? | -23%[46.1 µM] | -30%
COc1ccc(-c2c3c(nc4sc5c(=O)[nH]c(C)nc5c24)CCC3)cc1 | -9% | -88* | 8% | 0% | ? | ·
CN(Cc1ccco1)c1cc(-c2ccc3c(c2)OCO3)ncn1 | · | · | · | -7% | · | ·
O=C(c1cc(-c2ccc(Br)cc2)n[nH]1)N1CCN(S(=O)(=O)c2ccc(Br)s2)CC1 | -21% | + | ? | ? | · | -26%
Cc1ccc(Sc2ccc(N3CCC(C(=O)Nc4ccc(C)c(F)c4)CC3)nn2)cc1 | 4% | -5 | -1%[46.1 µM] | 10% | -3%[46.1 µM] | 17%
Cc1ccc(-c2nc(P(=O)(c3ccccc3)c3ccccc3)c(N3CCOCC3)o2)cc1 | · | -7 | ? | -26% | 10µM* | ·
Cc1cccc(-c2noc(-c3ccc(N4CCN(C)CC4)c([N+](=O)[O-])c3)n2)c1 | -10% | -78* | -22%[46.1 µM] | -12% | -2%[46.1 µM] | -19%
Cc1cccc(CSc2nc(-c3cccc(C)c3)nc3c2Cc2c(CO)cnc(C)c2O3)c1 | -12% | 12 | 15%[46.1 µM] | -20% | · | -18%
CC1(C)CC(=O)C2=C(C1)NC(SCC(=O)Nc1ccccc1)=C(C#N)C21CCCCC1 | 10% | -27 | 0% | 28µM* | ? | ·
Cn1c(=O)c2c(ncn2CC(=O)N/N=C/C(Br)=C/c2ccccc2)n(C)c1=O | -13% | ? | -12% | ? | -16% | -4%
Cc1sc2ncnc(N3CCC(C(=O)N(C)CC(=O)Nc4ccccc4Br)CC3)c2c1C | -25% | -63* | -27% | ? | ? | -21%
CCOC(=O)CN(c1sc(C)c(C)c1C(=O)OCC)S(=O)(=O)c1ccc(C)cc1 | -11% | -65* | · | 13% | · | -9%
CCOC(=O)c1ccccc1NC(=O)N1CCOc2ccc(Cl)cc21 | -14% | -61* | 8%[46.1 µM] | -29% | · | -4%
C[C@]12CCCCCC3=CC(=O)C=C[C@@]31OC(=O)CC2 | · | 6 | · | · | · | ·
COc1nnc(-c2ccc(N3CCCCC3)c(NC(=O)c3ccccc3)c2)c2ccccc12 | ? | -25 | 24%[46.1 µM] | 8.9µM* | ? | ?
Cc1ccnc2ccc([N+](=O)[O-])cc12 | -6% | · | · | · | · | -14%
CC(NCc1ccncc1)C12CC3CC(CC(C3)C1)C2 (configuration not stated) | -5% | -11 | -17% | -21% | 2%[46.1 µM] | -4%
SMILES | Vaccinia Venus | HCMV inh | LASV entry inh | FMDV inh | MARV entry inh | VACV mCherry inh
COc1ccccc1-n1cnnc1SCC(=O)Nc1cccc(S(=O)(=O)N2CCCCC2)c1 | · | -68* | 4% | · | 1% | ·
CN(c1ccc(F)cc1)S(=O)(=O)N1CCCC(C(=O)NCCc2ccccc2)C1 (configuration not stated) | -9% | 12 | -29%[46.1 µM] | -14% | · | -8%
O=C(NCCc1ccncc1)c1ccc2nc(Cc3cccc(Cl)c3)oc2c1 | -17% | -70* | 6% | -27% | -9% | -6%
CC(C)(C)c1ccc(S(=O)(=O)N2CCN(c3nc(-c4ccccc4)nc4ccccc34)CC2)cc1 | -13% | · | · | · | · | -13%
COCc1ccc(CN2CCOc3c(O)cc(-c4cc(C)c5ccc(F)cc5n4)cc3C2)o1 | -15% | · | · | 8% | · | -18%
COc1ccc(Cl)cc1NC(=O)CN1CCC(NC(=O)C2CC2)CC1 | -16% | -77* | -21% | -21% | ? | 0%
OCc1ccccc1O | -6% | · | · | -11% | · | i
CCCCNc1c(-c2cccc(-c3cc(C(C)=O)cs3)c2)nc2ccc(C)cn12 | ? | 191 | · | ? | · | ?
N=c1n(CCO)c2ccccc2n1Cc1ccc(Cl)cc1 | -16% | -18 | 1% | -22% | ? | ·
O=C(NNc1nc2ccc(F)cc2s1)c1cccc(F)c1 | -25% | -81* | ? | 6% | 11µM* | ?
CCCNCC(O)COc1ccccc1C(=O)CCc1ccccc1 (configuration not stated) | -14% | 28 | ? | -2% | 9.2µM* | -20%
COC(=O)c1cccc(CN2C(=O)C(C)Sc3ccc(C(C)=O)cc32)c1 (configuration not stated) | -3% | 35 | · | -4% | · | -10%
COc1cc(C2CC(=O)Nc3cc4c(cc32)OCCO4)cc(Br)c1OC (configuration not stated) | -30%[7.34 µM] | -81* | ? | -15% | ? | ?
CN(C)c1ccc(C=C2C=Cc3ccccc32)cc1 | -17% | 2 | 6.3µM* | -1% | -25% | i
CCc1ccc(NC(=O)CSc2nc3c(c(=O)[nH]2)CN(Cc2ccc(C)cc2)CC3)cc1 | -1% | -4 | ? | -8% | 11%[46.1 µM] | -15%
Cc1cc(C)cc(C(=O)OC2C[C@H]3CC[C@@H](C2)N3C)c1 (some centres not stated) | · | · | · | -17% | · | ·
Clc1ccc(-c2n[nH]c3c2CCCC3)cc1 | 1% | -72* | 16% | 42% | 0%[46.1 µM] | i
CNC(=S)NC1CC2CCCC(C1)N2Cc1ccc(C)cc1 (configuration not stated) | · | -4 | 15% | -18% | 4.6µM* | ·
O=c1c2ccccc2nc2n1C(CSc1ccccc1)CS2 (configuration not stated) | 2% | -31 | 8%[46.1 µM] | 29% | 23%[46.1 µM] | -15%
CCC(C)(C)n1nnnc1C(c1cc2ccc(OC)cc2[nH]c1=O)N1CCc2ccccc21 (configuration not stated) | · | 13 | -14% | -14% | ? | ·
Cc1ccc2cc(C#N)c(NCCNC(=O)C3CC3)nc2c1C | · | -88* | -2% | ? | ? | ·

Compound activity: PubChem BioAssay, National Center for Advancing Translational Sciences (NCATS)
